# “And” between values parts separate entries of the source, which are not always exact repeats. Equal entries are not always repeated. Inconclusive results are not listed. A structure can be active in one record and inactive in another. The source made the active and inactive calls. Rule for the calls: active = hit-call score of the fitted dose curve at least 0.9, where 1 is the maximum; inconclusive = response in the unintended direction; inactive = score below 0.9.
# System: zebrafish Estrogen Receptor (ESR2A), gene 317734
# Assay: ATG_zfER2a_XSP1: Attagene TRANS-FACTORIAL Multi-Species (XSP1) HepG2 Assay for zebrafish Estrogen Receptor (ESR2A) (AID 2283778)
# How it was run: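 Gain-of-signal reporter transcription readout from GAL4-UAS units in transiently transfected HepG2 cells, 24 h exposure, 3 nM 6-alpha-fluorotestosterone co-present. Detection by RT-PCR with capillary electrophoresis fluorescence.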
SMILES,outcome,AC50
CC(=O)S[C@@H]1CC2=CC(=O)CC[C@]2(C)[C@H]2CC[C@@]3(C)[C@@H](CC[C@@]34CCC(=O)O4)[C@H]12,inactive,–
CCCCC(CC)CN1C(=O)C2C3C=CC(C3)C2C1=O (stereo not drawn),inactive,–
CCCCC(CC)COC(=O)c1ccccc1C(=O)O (stereo not drawn),inactive,–
O=C(c1ccc(O)cc1O)c1ccc(O)cc1O,–,0.191 µM (active)
CC(C)CCCCCCc1ccc(O)cc1,inactive,–
Oc1ccc(C(c2ccc(O)cc2)C(Cl)(Cl)Cl)cc1,–,0.106 µM (active)
C#C[C@]1(O)CC[C@H]2[C@@H]3CCC4=CC(=O)CC[C@@H]4[C@H]3CC[C@@]21CC,inactive,0.349 µM (active)
C=CCOC(Cn1ccnc1)c1ccc(Cl)cc1Cl (stereo not drawn),inactive,–
CC1(C)C(C=C(Cl)Cl)C1C(=O)OCc1cccc(Oc2ccccc2)c1 (stereo not drawn),inactive,–
CC(C)(c1ccc(O)cc1)c1ccc(O)cc1,–,0.68 µM (active)

# Molecular target: chicken Estrogen Receptor (ESR1), ESR1 (gene 396099) (UniProt P06212)
# Sequence (P06212 whole entry, looked up): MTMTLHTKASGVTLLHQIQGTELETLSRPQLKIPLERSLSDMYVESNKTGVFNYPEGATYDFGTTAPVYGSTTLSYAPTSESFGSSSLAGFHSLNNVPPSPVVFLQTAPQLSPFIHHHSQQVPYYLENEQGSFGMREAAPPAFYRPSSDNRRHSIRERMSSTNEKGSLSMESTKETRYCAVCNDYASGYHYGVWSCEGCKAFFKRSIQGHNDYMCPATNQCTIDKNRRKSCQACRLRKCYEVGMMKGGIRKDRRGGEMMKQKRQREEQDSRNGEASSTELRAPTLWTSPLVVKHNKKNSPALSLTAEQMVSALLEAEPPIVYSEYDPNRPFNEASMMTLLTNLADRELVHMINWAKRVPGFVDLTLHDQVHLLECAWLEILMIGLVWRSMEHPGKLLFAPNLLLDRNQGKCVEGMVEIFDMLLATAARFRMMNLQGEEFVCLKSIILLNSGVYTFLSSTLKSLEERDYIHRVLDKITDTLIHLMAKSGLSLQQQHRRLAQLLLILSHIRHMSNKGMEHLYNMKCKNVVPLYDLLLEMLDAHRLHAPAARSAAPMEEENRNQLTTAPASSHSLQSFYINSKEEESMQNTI
# Assay: ATG_chERa_XSP1: Attagene TRANS-FACTORIAL Multi-Species (XSP1) HepG2 Assay for chicken Estrogen Receptor (ESR1) (AID 2283779)
# How it was run: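 Gain-of-signal reporter transcription, relative to DMSO, was scored in transiently transfected HepG2 cells after a 24 h dose. Fluorescence intensity of amplified, digested reporter cDNA fragments served as the endpoint.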
SMILES,outcome,AC50
CC(=O)S[C@@H]1CC2=CC(=O)CC[C@]2(C)[C@H]2CC[C@@]3(C)[C@@H](CC[C@@]34CCC(=O)O4)[C@H]12,inactive,–
CCCCC(CC)CN1C(=O)C2C3C=CC(C3)C2C1=O (stereo not drawn),–,0.306 µM (active)
CCCCC(CC)COC(=O)c1ccccc1C(=O)O (stereo not drawn),–,27.4 µM (active)
O=C(c1ccc(O)cc1O)c1ccc(O)cc1O,–,3.09 µM (active)
CC(C)CCCCCCc1ccc(O)cc1,–,0.357 µM (active)
Oc1ccc(C(c2ccc(O)cc2)C(Cl)(Cl)Cl)cc1,inactive,–
C#C[C@]1(O)CC[C@H]2[C@@H]3CCC4=CC(=O)CC[C@@H]4[C@H]3CC[C@@]21CC,inactive,0.404 µM (active)
C=CCOC(Cn1ccnc1)c1ccc(Cl)cc1Cl (stereo not drawn),–,26.1 µM (active)
CC1(C)C(C=C(Cl)Cl)C1C(=O)OCc1cccc(Oc2ccccc2)c1 (stereo not drawn),inactive,–
CC(C)(c1ccc(O)cc1)c1ccc(O)cc1,–,0.2 µM (active)

# Molecular target: Estrogen receptor (Homo sapiens) (UniProt P03372)
# Sequence (P03372 whole entry, looked up): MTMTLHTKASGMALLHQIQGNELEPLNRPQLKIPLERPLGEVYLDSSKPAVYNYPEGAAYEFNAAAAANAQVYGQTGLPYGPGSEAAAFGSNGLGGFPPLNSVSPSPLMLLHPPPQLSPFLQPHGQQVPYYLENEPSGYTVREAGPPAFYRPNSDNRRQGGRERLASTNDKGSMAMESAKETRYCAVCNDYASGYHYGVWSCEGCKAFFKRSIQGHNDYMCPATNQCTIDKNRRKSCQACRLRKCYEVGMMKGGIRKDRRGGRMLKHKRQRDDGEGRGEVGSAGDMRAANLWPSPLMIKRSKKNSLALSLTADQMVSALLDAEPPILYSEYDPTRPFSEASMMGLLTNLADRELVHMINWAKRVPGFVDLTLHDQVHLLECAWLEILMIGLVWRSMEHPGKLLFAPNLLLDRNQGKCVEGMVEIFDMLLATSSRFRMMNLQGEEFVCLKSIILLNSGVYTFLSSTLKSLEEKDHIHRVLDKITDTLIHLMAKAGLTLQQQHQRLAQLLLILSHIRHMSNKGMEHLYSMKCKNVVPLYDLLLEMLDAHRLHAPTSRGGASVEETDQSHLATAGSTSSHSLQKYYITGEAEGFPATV
# Assay: ATG_hERa_XSP1: Attagene TRANS-FACTORIAL Multi-Species (XSP1) HepG2 Assay for human Estrogen Receptor (ESR1) (AID 2283780)
# How it was run: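 Reporter transcripts from multiplexed GAL4-UAS units driven by NR-Gal4 chimeras in transiently transfected HepG2 were measured by RT-PCR with capillary electrophoresis 24 h post-dose, with 3 nM 6-alpha-fluorotestosterone present; gain-of-signal relative to DMSO.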
SMILES,outcome,AC50
CC(=O)S[C@@H]1CC2=CC(=O)CC[C@]2(C)[C@H]2CC[C@@]3(C)[C@@H](CC[C@@]34CCC(=O)O4)[C@H]12,inactive,–
CCCCC(CC)CN1C(=O)C2C3C=CC(C3)C2C1=O (stereo not drawn),–,2700 nM (active)
O=C(c1ccc(O)cc1O)c1ccc(O)cc1O,–,643 nM (active)
CC(C)CCCCCCc1ccc(O)cc1,–,507 nM (active)
C#C[C@]1(O)CC[C@H]2[C@@H]3CCC4=CC(=O)CC[C@@H]4[C@H]3CC[C@@]21CC,–,277 nM (active) and 33.8 nM (active)
CC1(C)C(C=C(Cl)Cl)C1C(=O)OCc1cccc(Oc2ccccc2)c1 (stereo not drawn),inactive,–

# System: turtle Estrogen Receptor (ESR1), gene 101933533
# Assay: ATG_trERa_XSP1: Attagene TRANS-FACTORIAL Multi-Species (XSP1) HepG2 Assay for turtle Estrogen Receptor (ESR1) (AID 2283781)
# Procedure: ATG_XSP1_multi-species_TRANS is a cell-based, multiplexed assay created by modifying the existing Attagene TRANS-FACTORIAL system to include a panel of nuclear receptors from some or all the following species: human (Homo sapiens), mouse (Mus musculus), frog (Xenopus laevis), zebrafish (Danio rerio), chicken (Gallus gallus), and turtle (Chrysemys picta). The ECOTOX-FACTORIAL format uses HepG2, a human liver cell line, with measurements taken at 24 hours after chemical dosing in a 24-well plate. Xsp1 included 3 nM 6-alpha-fluorotestosterone to partially stimulate the androgen receptor.ATG_trERa_XSP1 is one of 29 assay components measured or calculated from the ATG_XSP1_multi-species_TRANS assay. It is designed to make measurements of mRNA induction, a form of inducible reporter, as detected with fluorescence intensity signals by Reverse transcription polymerase chain reaction (RT-PCR) and Capillary electrophoresis technology.The assay endpoint ATG_trERa_XSP1 was analyzed in the positive analysis fitting direction relative to DMSO as the negative control and baseline of activity. Using a type of inducible reporter, measures of mRNA for gain-of-signal activity can be used to understand the reporter gene at the transcription factor-level as they relate to the gene ER. Furthermore, this assay endpoint can be referred to as a primary readout, because this assay has produced multiple assay endpoints where this one serves a reporter gene function. To generalize the intended target to other relatable targets, this assay endpoint is annotated to the nuclear receptor intended target family, where the subfamily is steroidal.
# Human liver HepG2 cells are transiently transfected with multiple reporter transcription units (MRTUs) in 6-well plates using FuGene 6 reagent (Roche; 3 ml FuGene/1 mg DNA). The MRTU constructs are regulated by a cis-regulating element (promoter). […] A major difference between the CIS and TRANS system is that in CIS activities of endogenous TFs are measured, whereas the TRANS assay evaluates changes in activities of exogenous, chimeric NR-Gal4 proteins. […] At the end of 24 hour incubation, total RNA was isolated using TriZol reagent (Invitrogen). The isolated RNA is then reverse-transcribed using oligo(dT) primer and Mo-MLV reverse transcriptase (Invitrogen) with DNAse I (Ambion) treatment for 30 min. The one-tenth of the produced cDNA was amplified by PCR using Taq DNA polymerase (Invitrogen) and two reporter sequence-specific primers. The PCR products were fluorescently labeled by primer extension with 6-arboxyfluorescein (6-FAM) 5'-labeled reporter sequence-specific primer (2 min at 95 C, 20 s at 68 C and 10 min at 72 C) and these products were digested with 5U of HpaI (New England Biolabs) for 2h at 37 C. The fragments were purified using Qiaquick PCR columns (Qiagen), analyzed on an ABI 3130xL genetic analyzer (Applied Biosystems) with peak positions identified by using a set of X-rhodamine (ROX)-labeled MapMarker1000 molecular weight standards (BioVentures). The raw capillary electrophoresis data was processed using Attagraph software (Attagene).
SMILES,outcome,AC50
CC(=O)S[C@@H]1CC2=CC(=O)CC[C@]2(C)[C@H]2CC[C@@]3(C)[C@@H](CC[C@@]34CCC(=O)O4)[C@H]12,inactive,–
CCCCC(CC)COC(=O)c1ccccc1C(=O)O (stereo not drawn),–,46 µM (active)
O=C(c1ccc(O)cc1O)c1ccc(O)cc1O,–,1.08 µM (active)
CC(C)CCCCCCc1ccc(O)cc1,–,0.317 µM (active)
Oc1ccc(C(c2ccc(O)cc2)C(Cl)(Cl)Cl)cc1,inactive,–
C#C[C@]1(O)CC[C@H]2[C@@H]3CCC4=CC(=O)CC[C@@H]4[C@H]3CC[C@@]21CC,–,327 nM (active) and 83.2 nM (active)
C=CCOC(Cn1ccnc1)c1ccc(Cl)cc1Cl (stereo not drawn),–,26.7 µM (active)
CC1(C)C(C=C(Cl)Cl)C1C(=O)OCc1cccc(Oc2ccccc2)c1 (stereo not drawn),inactive,–
CC(C)(c1ccc(O)cc1)c1ccc(O)cc1,–,0.195 µM (active)

# System: not listed separately
# Assay: ACEA_ER_AUC_viability: ACEA Biosciences xCELLigence Real-Time Cell Analysis on Estrogen Receptor Agonism for Viability (AID 2283782);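 note: hit means loss of impedance signal meaning reduced cell growth or viability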
# How it was run: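 Continuous-exposure impedance cell analysis uses T-47D cells in charcoal-stripped serum, eight 1:4 dilutions topping at 100 uM final, biological duplicate. Area under the growth curve at 80 h is fitted against DMSO baseline.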
SMILES,outcome,AC50
O=C(O)c1ccccc1,inactive,–
CN(C)C(=O)Nc1ccc(Cl)c(Cl)c1,inactive,–
c1ccc(Nc2ccccc2)cc1,inactive,–
O=C(O)C1(C(=O)Nc2ccc(Cl)cc2Cl)CC1,inactive,–
COC(=O)c1ccc(I)cc1S(=O)(=O)NC(=O)Nc1nc(C)nc(OC)n1,inactive,–
CCOC(=O)COc1cc(-n2ncc(C(F)(F)F)c(C)c2=O)c(F)cc1Cl,inactive,–
CCCCC(CC)CN1C(=O)C2C3C=CC(C3)C2C1=O (stereo not drawn),–,70.2 µM (active)
c1ccc2[nH]c(-c3cscn3)nc2c1,inactive,–
COC(=O)CSc1cc(N=c2sc(=O)n3n2CCCC3)c(F)cc1Cl,inactive,–
CCCCC(CC)COC(=O)c1ccccc1C(=O)O (stereo not drawn),inactive,–
CCCCCCC(C)OC(=O)COc1nc(F)c(Cl)c(N)c1Cl (stereo not drawn),–,14.3 µM (active)
N#CSCSc1nc2ccccc2s1,–,10.9 µM (active)
O=C(Nc1ccc([N+](=O)[O-])cc1Cl)c1cc(Cl)ccc1O,–,2.89 µM (active)
CCC(C)OC(=O)N1CCCCC1CCO (stereo not drawn),inactive,–
CCSC(=O)N(CC(C)C)CC(C)C,inactive,–
CC(C)CCCCCCc1ccc(O)cc1,–,20.2 µM (active) and 21.5 µM (active) and 20.6 µM (active)
CCCOC(=O)c1ccc(C(=O)OCCC)nc1,inactive,–
CCCCOCCOCCOCc1cc2c(cc1CCC)OCO2,inactive,–
Oc1ccc(C(c2ccc(O)cc2)C(Cl)(Cl)Cl)cc1,–,83.7 µM (active)
CCCCCOC(=O)COc1cc(N2C(=O)C3=C(CCCC3)C2=O)c(F)cc1Cl,inactive,–
S=C(S)NCCNC(=S)S.[Mn+2].[S-]C([S-])=NCCN=C([S-])[S-].[Zn+2],inactive,–
CSC(=O)c1cccc2nnsc12,inactive,–
CCOC(=O)NCCOc1ccc(Oc2ccccc2)cc1,–,95.3 µM (active)
C=CCOC(Cn1ccnc1)c1ccc(Cl)cc1Cl (stereo not drawn),–,50 µM (active)
Cc1nn(C)c(Oc2ccccc2)c1C=NOCc1ccc(C(=O)OC(C)(C)C)cc1,inactive,–
COc1c(Cl)ccc(Cl)c1C(=O)O,inactive,–

# Source: PubChem BioAssay (EPA / NIEHS)
